Assay results from PubChem BioAssay (NCATS).
Inconclusive results are not listed. A call without a number means that no potency is given here. Calls of active or inactive are those of the source. Calls come from the whole dose curve; as a rule, active = well fitted inhibition curve with a large enough effect; inconclusive = small, poorly fitted or top-dose-only effect; inactive = flat fitted curve, though single readings scatter. Where a SMILES comes first, the peptide text is derived from it. Bridges are numbered along the chain shown (N, C = ends).

Assays:
[1] = target: Glutathione peroxidase 1 (Homo sapiens) (UniProt P07203); assay: Primary qHTS Assay for Inhibitors of Recombinant Selenoprotein Glutathione Peroxidase 1 (GPX1) (AID 1845191)
Method in brief: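 NADPH consumption tracked by fluorescence at 340/450 nm between t=0 and t=15 min, room temperature. Final mix: 10 nM GPX1, 100 nM glutathione reductase, 1 mM GSH, 0.5 mM NADPH, 0.5 mM cumene hydroperoxide, 0.01% BSA; 30 min compound–enzyme preincubation.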

[2] = target: Phospholipid hydroperoxide glutathione peroxidase GPX4 (Homo sapiens) (UniProt P36969); assay: Primary qHTS Assay for Inhibitors of Recombinant Selenoprotein Glutathione Peroxidase 4 (GPX4) (AID 1845192)
Method in brief: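 NADPH consumption followed by fluorescence at 340/450 nm, t=0 and after 15 min at room temperature. Reaction started with cumene hydroperoxide (0.5 mM final) after 30 min compound–GPX4 preincubation; final 200 nM GPX4, 100 nM GR, 1 mM GSH, 0.5 mM NADPH.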
Note: nearly all actives have a fitted effect of over 65% in size.
Potency is the fitted concentration of half-maximal effect.

Chain of Phospholipid hydroperoxide glutathione peroxidase GPX4 (Homo sapiens) (P36969 whole entry, looked up): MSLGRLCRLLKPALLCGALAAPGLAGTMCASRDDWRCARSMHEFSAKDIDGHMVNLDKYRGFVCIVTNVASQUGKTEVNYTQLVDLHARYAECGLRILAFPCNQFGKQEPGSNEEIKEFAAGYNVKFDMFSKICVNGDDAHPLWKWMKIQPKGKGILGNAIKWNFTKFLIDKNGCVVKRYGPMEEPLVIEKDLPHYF
Chain of Glutathione peroxidase 1 (Homo sapiens) (P07203 whole entry, looked up): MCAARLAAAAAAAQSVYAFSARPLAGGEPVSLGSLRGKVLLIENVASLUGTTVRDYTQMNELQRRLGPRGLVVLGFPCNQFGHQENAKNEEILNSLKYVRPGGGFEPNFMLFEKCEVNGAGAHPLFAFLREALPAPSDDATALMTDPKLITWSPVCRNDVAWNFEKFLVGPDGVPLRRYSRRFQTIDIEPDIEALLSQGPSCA

[2H]C([2H])([2H])C(CCC[C@@H](C)[C@H]1CC[C@H]2/C(=C/C=C3\C[C@@H](O)C[C@H](O)C3=C)CCC[C@]12C)C([2H])([2H])[2H]
Potency [1]: inactive | Potency [2]: 14.1 µM (active)

CC1CC2C3CCC4=CC(=O)C=CC4(C)C3(F)C(O)CC2(C)C1(O)C(=O)COC(=O)c1cccc(S(=O)(=O)O)c1 (configuration not stated)
Potency [1]: inactive | Potency [2]: 20 µM (active)

CC(C)C[C@H]1C(=O)O[C@H](Cc2ccc(N3CCOCC3)cc2)C(=O)N(C)[C@@H](CC(C)C)C(=O)O[C@H](C)C(=O)N(C)[C@@H](CC(C)C)C(=O)O[C@H](Cc2ccc(N3CCOCC3)cc2)C(=O)N(C)[C@@H](CC(C)C)C(=O)O[C@H](C)C(=O)N1C
Potency [1]: inactive | Potency [2]: inactive

CN(CC(O)CO)C(=O)c1c(I)c(NC(=O)C(CO)CO)c(I)c(C(=O)N(C)CC(O)CO)c1I (configuration not stated)
Potency [1]: inactive | Potency [2]: inactive

CN(C)CC(=O)O
Potency [1]: inactive | Potency [2]: inactive

CN(CCCCCCN(C)C(=O)Oc1ccc[n+](C)c1)C(=O)Oc1ccc[n+](C)c1
Potency [1]: inactive | Potency [2]: inactive

CCC(C)C(NC(=O)C(Cc1ccc(O)cc1)NC(=O)C(NC(=O)C(CCCN=C(N)N)NC(=O)C(N)CC(=O)O)C(C)C)C(=O)NC(Cc1cnc[nH]1)C(=O)N1CCCC1C(=O)NC(Cc1ccccc1)C(=O)O (configuration not stated)
Potency [1]: inactive | Potency [2]: inactive

Cc1oc(-c2ccccc2)nc1CCOc1ccc(CC2C(=O)NOC2=O)cc1 (configuration not stated)
Potency [1]: inactive | Potency [2]: 14.1 µM (active)

CCCCCCCCCC(=O)OCCN1CCN(CCCN2c3ccccc3Sc3ccc(C(F)(F)F)cc32)CC1
Potency [1]: inactive | Potency [2]: inactive

OCC1OC(c2ccc(Cl)c(Cc3ccc(OC4CCOC4)cc3)c2)C(O)C(O)C1O (configuration not stated)
Potency [1]: inactive | Potency [2]: inactive

Cn1cc(OCC(O)CNC(C)(C)C)c2ccccc2c1=O (configuration not stated)
Potency [1]: inactive | Potency [2]: inactive

CCC(c1ccccc1)c1c(O)c2ccccc2oc1=O (configuration not stated)
Potency [1]: inactive | Potency [2]: inactive

Cc1ccc(S(=O)(=O)O)cc1
Potency [1]: inactive | Potency [2]: inactive

C[N+]1(C)[C@@H]2CC(OC(=O)C(O)(c3cccs3)c3cccs3)C[C@H]1[C@H]1O[C@@H]12 (some centres not stated)
Potency [1]: inactive | Potency [2]: inactive

C[C@@H]1NC(=O)[C@@H]2CCCN2C(=O)[C@H](CC(N)=O)NC(=O)[C@@H]2CSSC[C@H](N)C(=O)N[C@H]3CSSC[C@H](NC1=O)C(=O)N[C@@H]([C@@H](C)O)C(=O)NCC(=O)N[C@H](C(=O)N[C@@H](Cc1ccc(O)cc1)C(=O)O)CSSC[C@H](NC(=O)[C@H](Cc1ccc(O)cc1)NC(=O)[C@H](CCC(=O)O)NC3=O)C(=O)N2 (H-CCEYCCNPACTGCY-OH; disulfide 1-6, 2-10, 5-13)
Potency [1]: inactive | Potency [2]: inactive

CCCN1C[C@H](C)[C@@H](O)[C@](C)(O)[C@@H](CC)OC(=O)[C@H](C)[C@@H](O[C@H]2C[C@@](C)(OC)[C@@H](O)[C@H](C)O2)C(C)[C@@H](O[C@@H]2O[C@H](C)C[C@H](N(C)C)[C@H]2O)[C@](C)(O)C[C@H]1C (some centres not stated)
Potency [1]: inactive | Potency [2]: inactive

CCCCCCCCCCCCCCCC(=O)OCC=C(C)C=CC=C(C)C=CC1=C(C)CCCC1(C)C
Potency [1]: inactive | Potency [2]: inactive

CN[C@@H]1[C@@H](O[C@H]2O[C@H](CO)[C@@H](N)[C@H](O)[C@H]2O)O[C@H]2C[C@@H](N)[C@H](O[C@H]3[C@H](O)[C@@H](O)[C@H](N)C[C@@H]3N)O[C@@H]2[C@@H]1O
Potency [1]: inactive | Potency [2]: inactive

COCC1=C(C(=O)OC(C)OC(=O)OC(C)C)N2C(=O)[C@@H](NC(=O)/C(=N/OC)c3csc(N)n3)[C@H]2SC1 (some centres not stated)
Potency [1]: 9.04 µM (active) | Potency [2]: 10 µM (active)

O=C(OC1C(OC(=O)c2cccnc2)C(OC(=O)c2cccnc2)C(OC(=O)c2cccnc2)C(OC(=O)c2cccnc2)C1OC(=O)c1cccnc1)c1cccnc1 (configuration not stated)
Potency [1]: inactive | Potency [2]: inactive

CC[C@H]1OC(=O)[C@H](C)[C@@H](O[C@H]2C[C@@](C)(OC)[C@@H](O)[C@H](C)O2)[C@H](C)[C@@H](O[C@@H]2O[C@H](C)C[C@H](N(C)C)[C@H]2O)C(C)(O)C[C@@H](C)/C(=N\OCOCCOC)[C@H](C)[C@@H](O)[C@]1(C)O (some centres not stated)
Potency [1]: inactive | Potency [2]: inactive

CC(=O)OCC(=O)[C@@]1(O)[C@H](C)C[C@H]2[C@@H]3C[C@H](F)C4=CC(=O)C=C[C@]4(C)[C@@]3(F)[C@@H](O)C[C@@]21C
Potency [1]: inactive | Potency [2]: inactive

CC(OC(=O)OC1CCCCC1)OC(=O)C1=C(CSc2nnnn2CCN(C)C)CS[C@@H]2[C@H](NC(=O)Cc3csc(N)n3)C(=O)N12 (some centres not stated)
Potency [1]: 7.18 µM (active) | Potency [2]: 8.91 µM (active)

CC1=CC(O)CC(C)(C)C1/C=C/C(C)=C/C=C/C(C)=C/C=C/C=C(C)/C=C/C=C(C)/C=C/C1=C(C)CC(O)CC1(C)C (configuration not stated)
Potency [1]: inactive | Potency [2]: 12.6 µM (active)

O=C(OCCN(CCO)CCO)c1ccccc1O
Potency [1]: inactive | Potency [2]: inactive

CC1(C)C[C@H]1C(=O)N/C(=C\CCCCSC[C@@H](N)C(=O)O)C(=O)O
Potency [1]: inactive | Potency [2]: inactive
